Source: PubChem
An excerpt weighted towards active compounds, which were near 4.6% of everything screened.
hgDAF12 agonist – H. glycines DAF-12 receptor agonists, primary screen, cell-based, luminescence, HEK293, GAL4 fusion, UAS-luciferase. activation, % at 6.8 µM. HEK293 GAL4-hgDAF12 UAS-luciferase reporter, agonist luminescence; normalized to butyrate control. 370,000 tested, 1.8% active. Nuclear hormone receptor DAF-12 (Heterodera glycines), GAL4 fusion;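 active = activation above a cutoff set at the mean of all screened compounds plus 3 SD, cut at about 10% in these data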
ssDAF-12 act – S. stercoralis DAF-12 nuclear receptor activators, primary screen, cell-based, luminescence, HEK293, GRIP1 co-expression, lit1-tk-luc | HEK293 ssDAF-12/GRIP1 lit1-tk-luc reporter; % of 3 µM dafachronic acid response | activation, % at 6.8 µM | 370,000 tested, 1% active | AID 652126, 2013;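 active = activation above the mean over all tested compounds plus 3 SD, cut at about 0.9% in these data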
DAX1 inh-1 – DAX1 (NR0B1) inhibitors on StAR promoter, primary screen, cell-based, luminescence, SF-1 (NR5A1), full-length DAX-1 | 370,000 tested, 1.1% active | inhibition, % at 6.8 µM | HEK293T StAR-luciferase reporter, SF-1/DAX-1 repression relief;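 active = inhibition above the mean over all tested compounds plus 3 SD, cut at about 3.6% in these data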;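 also: higher inhibition means more luminescence from relief of DAX-1 repression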
hcDAF-12 act – H. contortus DAF-12 nuclear receptor activators, primary screen, cell-based, luminescence, HEK293, lit1-tk-luc reporter. HEK293 hcDAF-12 lit1-tk-luc reporter; 0% DMSO, 100% Δ7-dafachronic acid. activation, % at 6.8 µM. 370,000 tested, 1.4% active. AID 652067, 2013;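 active = activation above the mean of all tested compounds plus 3 SD, cut at about 5.5% in these data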
DAX1 inh-2 – DAX1 (NR0B1) inhibitors, primary screen, cell-based, HEK293, Gal4-DAX1, luciferase luminescence; 340,000 tested, 0.99% active; inhibition, % at 6.75 µM; HEK293 Gal4-DAX1 luciferase reporter; AID 504766, 2011; Nuclear receptor subfamily 0 group B member 1 (Homo sapiens), P51843;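 active = inhibition above the mean over all tested compounds plus 3 SD, cut at about 4.2% in these data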;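 also: inhibition shows as a rise in luminescence from relieved DAX1 repression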
Wee1 degr inh – Wee1 degradation inhibitors, primary screen, cell-based, HeLa, Wee1K328M-luciferase, luminescence | reporter increase, % at 5 µM | 220,000 tested, 1.2% active | AID 1321, 2008 | Wee1-like protein kinase (Homo sapiens), P30291 | HeLa Luc-Wee1K328M stability; 100% = proteasome inhibitor MG132 effect;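 active = activation above the mean of all tested compounds plus 3 SD, set per screening run, cut at about 8.8% in these data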;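 also: cells exposed to compound for 20 h before luminescence read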
hgDAF12 ag – H. glycines DAF-12 receptor agonists, confirmation, cell-based, luminescence, HEK293, GAL4-LBD fusion | HEK293 GAL4-hgDAF12 luciferase reporter, agonist mode; percent of butyrate response | AID 743050, 2013 | activation, % at 6.8 µM | shares compounds with hgDAF12 agonist | 3,300 tested, 80% active;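 active = mean activation over triplicate wells above the hit cutoff derived from the earlier primary screen, cut at about 11% in these data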
LXRb DAF12 ctr – LXR agonists, Gal4 luciferase reporter, confirmation, counter-screen for hgDAF-12 agonist project, cell-based, luminescence, HEK293, H. glycines campaign. 24 h. 3,300 tested, under 10 active. activation, % at 6.8 µM. shares compounds with hgDAF12 agonist;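 active = mean activation of the triplicate above a set limit carried over from the primary screen, none filed active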
Target sequence (P55055 whole entry, looked up, the tested form may be a part): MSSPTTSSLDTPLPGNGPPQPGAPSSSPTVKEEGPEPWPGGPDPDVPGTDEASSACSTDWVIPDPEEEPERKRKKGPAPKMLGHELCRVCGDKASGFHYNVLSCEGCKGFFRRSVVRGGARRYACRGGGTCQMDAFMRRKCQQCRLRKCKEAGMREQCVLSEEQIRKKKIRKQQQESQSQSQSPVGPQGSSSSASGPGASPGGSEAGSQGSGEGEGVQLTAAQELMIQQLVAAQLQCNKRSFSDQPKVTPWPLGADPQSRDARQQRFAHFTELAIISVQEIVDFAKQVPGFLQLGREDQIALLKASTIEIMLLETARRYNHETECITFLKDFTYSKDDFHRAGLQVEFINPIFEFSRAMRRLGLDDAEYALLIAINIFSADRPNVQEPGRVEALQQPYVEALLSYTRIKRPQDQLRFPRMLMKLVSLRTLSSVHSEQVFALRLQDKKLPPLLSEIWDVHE
A number is an active result; . = inactive; / = no result shown.

SMILES	hgDAF12 agonist	ssDAF-12 act	DAX1 inh-1	hcDAF-12 act	DAX1 inh-2	Wee1 degr inh	hgDAF12 ag	LXRb DAF12 ctr
COc1cccc(Nc2nc3ccc(OC)cc3s2)c1	17.0	.	.	.	.	.	18.3	.
COC(=O)c1ccc(NS(=O)(=O)c2cc3c4c(c2)CCN4C(=O)CC3)cc1	.	.	.	.	.	/	/	/
NC(=O)c1ccc(-c2noc(-c3ccccc3F)n2)cc1	15	.	.	5.6	.	/	13	.
COc1ccc(CN2C[C@@H](CO)O[C@@H](n3cnc4c(NCc5cc(OC)c(OC)c(OC)c5)ncnc43)C2)cc1	.	.	.	.	/	/	/	/
O[C@H]1CN(Cc2cccs2)[C@@H](c2ccccc2)C[C@@H]1n1cc(-c2ccc(F)cc2)nn1	.	.	.	.	.	/	/	/
c1cc2c(cc1-c1csc(NNC3=NCCCCC3)n1)OCCO2	15	.	.	.	/	.	.	.
CCc1noc(C)c1C(=O)Nc1nnc(C(CC)CC)s1	.	.	.	.	.	/	/	/
CC(=O)OC12CCCN(C1)/C(=C/c1ccc(Cl)cc1)C2 (centres undefined)	.	.	.	.	/	/	/	/
O=C(/C=C/c1ccccc1)NCCC1=CCCCC1	14	.	.	.	.	.	12	.
O=C(N/N=C/C(Cl)=C/c1ccccc1)c1ccncc1	.	.	.	.	/	.	/	/
Cc1nc(Nc2ncc(C(=O)Nc3c(C)cccc3Cl)s2)cc(N2CCN(CCO)CC2)n1	15	.	4.4	.	/	/	.	.
COc1ccc(/C=C2\Cc3ccccc3C2=O)cc1OC	.	.	.	.	.	.	/	/
COc1ccc2c(c1OC)C(=O)N(c1cccc(C)c1)C2	13	1.3	3.6	.	.	.	16	.
Cc1ccc(NC(=O)c2ccc3nsnc3c2)c(Cl)c1	14	1.1	.	5.8	.	/	15	.
O=C(OCC#CCSc1nnc(-c2ccc(F)cc2)o1)c1ccc(F)cc1	.	.	/	.	/	/	/	/
CCCCCCCCCC1(CC(=O)OCC)SCCN1C(N)=O (centres undefined)	.	.	.	.	.	/	/	/
COc1cccc(CNc2nc3ccccc3n2C)c1O	14.6	1.8	.	.	.	/	19.2	.
COc1ccc(NC(=O)CSc2ncnc3sc(C)cc23)cc1	.	.	.	.	.	/	/	/
COc1cc(-c2cc3nc(NCc4cccs4)ccn3n2)cc(OC)c1OC	.	.	.	.	/	/	/	/
O=C(N/N=C/C(Cl)=C\c1ccccc1)c1cccs1	17.9	1.4	.	.	.	.	15.8	.
COC(=O)[C@@]12CCCCC=C1N(CCc1ccc(Cl)cc1)C(=O)[C@H]2CC(=O)NCc1cccc(C(F)(F)F)c1	.	.	.	.	/	/	/	/
CC12CCC(C(=O)Nc3nc4ccccc4s3)(OC1=O)C2(C)C (centres undefined)	13	.	.	.	.	.	.	.
C/C(=N\O)c1ccc(N2C(=O)C3CC=C(Cl)CC3C2=O)cc1 (centres undefined)	14	.	.	.	5.0	.	15	.
Fc1ccc(N=C2NN=C(c3cc(F)ccc3F)CS2)cc1	16	.	.	.	.	.	11	.
CC(C)CCN(C(=O)c1cn2ccccc2n1)c1c(N)n(Cc2ccccc2)c(=O)[nH]c1=O	.	.	.	.	.	/	/	/
SMILES	hgDAF12 agonist	ssDAF-12 act	DAX1 inh-1	hcDAF-12 act	DAX1 inh-2	Wee1 degr inh	hgDAF12 ag	LXRb DAF12 ctr
Oc1ccc(/C=N/NC(=S)Nc2cccnc2)cc1	15	.	.	.	.	.	11	.
CCOC(=O)c1cc2c(=O)n3ccccc3nc2n(C(C)C)c1=NC(=O)c1ccco1	.	.	.	.	.	.	/	/
CC(=O)N1CCC(=NNc2nc3ccccc3[nH]2)CC1	16	.	.	.	/	.	.	.
CCCCn1c(N)c(N(CCOC)C(=O)CCCc2nc3ccccc3c(=O)[nH]2)c(=O)[nH]c1=O	.	.	.	.	.	/	/	/
O=c1c2ccccc2nc(-c2ccco2)n1Cc1ccccc1	14	.	.	.	.	.	12	.
O=C(CSc1nc2ccccc2[nH]1)c1ccccc1F	16	.	.	5.8	.	/	12	.
Cc1nn(-c2ccccc2)c(N)c1N=Nc1ccc2ccccc2c1	23	.	.	.	.	.	18	.
CCc1nc(Nc2ccncc2)c2oc3ccccc3c2n1	19.3	.	.	.	.	.	.	.
Cc1nn(-c2ccccc2)c(NC(=O)c2cccs2)c(-c2ccccc2)c1=O	.	.	.	.	.	.	/	/
Cc1cccc(NC(=O)NN(C(=O)c2ccccc2Cl)C(C)(C)C)c1	13.4	.	.	.	/	/	.	.
CCn1cnc2scc(-c3ccc(OC)cc3)c2c1=O	.	.	.	.	.	/	/	/
COc1ccc(CNC(=O)c2noc3c2CCCCC3)cc1	.	.	.	.	.	.	/	/
Cc1c(C(=O)Nc2cccnc2)oc2ccc(Br)cc12	14	1.7	.	.	.	/	14	.
O=C(Nc1ccccc1)c1ccc(CSc2ncccn2)cc1	16	.	.	.	.	.	17	.
O=c1/c(=C/c2cccc3ccccc23)sc2ncnn12	.	.	.	.	.	.	/	/
CC1(C(=O)NC2CCCC2)CCC(=O)N1CCCn1ccnc1 (centres undefined)	.	.	.	.	/	/	/	/
COC(=O)c1ccc(Cn2nnc3ccccc32)cc1	.	.	.	.	.	.	/	/
CC(=O)Oc1ccc(C(=O)[C@H]2[C@H]3C(=O)N(c4ccc5ccccc5c4)C(=O)[C@H]3[C@@H]3C=CC=NN32)cc1	14	.	.	.	.	.	.	.
OC(c1cccnc1)c1nc(-c2ccc3c(c2)OCO3)cs1 (centres undefined)	.	.	.	.	/	/	/	/
O=c1c2ccccc2nnn1Cc1ccccc1	.	.	.	.	.	.	/	/
N=C1/C(=C/c2ccc(OCc3ccccc3F)cc2)C(=O)N=C2SC(CC(=O)N3CCOCC3)=NN12	15	.	.	.	.	/	.	.
